Measurements: PubChem BioAssay (NCI)
Compounds without any hit were thinned out: in the full panel of roughly 79,000, 15% have a hit. A number with no mark means an inactive call. Activity calls are given as the source filed them. No stated cut-off is given here; in the data, active means growth inhibition above about 70%; inactive means the rest.

Assays:
[1] = NCI Yeast Anticancer Drug Screen. Data for the rad50 strain (AID 155);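 further: 0% = growth of vehicle-only cultures of the same strain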; details: S. cerevisiae rad50 strain growth inhibition; at 50.0 µM; hits give high values
In short: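 Vehicle-treated cultures provide the reference for the growth inhibition reported for compound-exposed, repair-deficient yeast.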

[2] = NCI Yeast Anticancer Drug Screen. Data for the mec2-1 strain (AID 157); details: S. cerevisiae mec2-1 strain, at 50.0 µM, hits give high values
In short: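 Strain: mec2-1 (DNA repair/cell cycle alteration). Compound exposure, then growth measured; inhibition expressed relative to vehicle.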

[3] = NCI Yeast Anticancer Drug Screen. Data for the sgs1 mgt1 strain (AID 161);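 further: 0% = growth of cultures given vehicle only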; details: S. cerevisiae sgs1 mgt1 strain, at 50.0 µM, hits give high values
In short: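 Inhibition of yeast growth, normalised to vehicle-treated controls, is reported for a strain bearing genetic alterations in DNA damage repair.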

[4] = NCI Yeast Anticancer Drug Screen. Data for the cln2 rad14 strain (AID 165);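 further: 0% = growth equal to vehicle treated cultures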; details: S. cerevisiae cln2 rad14 strain, at 50.0 µM, hits give high values
In short: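 Compounds are applied to the cln2 rad14 yeast strain, and growth is then compared with that of vehicle-treated cultures to give inhibition.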

[5] = NCI Yeast Anticancer Drug Screen. Data for the bub3 strain (AID 167); details: S. cerevisiae bub3 mutant strain, at 50.0 µM, hits give high values
In short: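 Mutant yeast screening strain plus compound; vehicle-treated cultures serve as the 0% inhibition reference.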

[6] = NCI Yeast Anticancer Drug Screen. Data for the mlh1 rad18 strain (AID 175); details: S. cerevisiae mlh1 rad18 strain growth inhibition; at 50.0 µM; hits give high values
In short: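 Read-out is yeast growth inhibition, calculated against vehicle-only controls. The compound was applied to a strain engineered with DNA damage repair alterations.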

SMILES | growth inhibition [1] [%] | growth inhibition [2] | growth inhibition [3] | growth inhibition [4] | growth inhibition [5] | growth inhibition [6] [%]
Cc1cc(O)c(C(c2ccccn2)c2c(O)cc(C)[nH]c2=O)c(=O)[nH]1 | -4.85 | 6.15% | -7.9% | -2.55% | -0.25% | 5
S=C(N/N=C/c1cccc2ccccc12)Nc1c(Cl)cccc1Cl | 67.4 | 83.6% (active) | 94.2% (active) | 55.6% | 44.6% | 66.2
O=[N+]([O-])c1cc(N(c2ccccc2)c2ccccc2)cc([N+](=O)[O-])c1 | 2.05 | -12.4% | -30.4% | 9.95% | -2.8% | -22.6
C[N+](C)(CCO)CCO | 3.15 | -8% | -8.5% | 14.8% | 0.85% | 13.1
Cc1cccc(Oc2ccc(C(F)(F)F)cc2[N+](=O)[O-])c1C | -32.2 | -2.15% | 2.55% | -45.4% | 45.3% | -15.2
CC[P+](C)(Cc1ccccc1)c1ccccc1 (configuration not stated) | -0.75 | 1.6% | 22.1% | -3.25% | 9.45% | 21.3
O=S(=O)(c1ccccc1)C1CCCCC1I (configuration not stated) | 45.9 | 3.5% | 21.4% | -30.5% | 23.7% | 18.8
O=C(O)/C=C/c1ccncc1 | -1.7 | -6.35% | -7.15% | 3.75% | -0.3% | 5.1
O=C(Nc1cccc2ccccc12)OC1CCCC1 | 1.2 | -12.4% | -14.4% | -53.7% | 6.35% | -28.6
O=S1(=O)COc2ccccc2-c2ncncc21 | 10.2 | -9.85% | -2.35% | 31.2% | -2.6% | -11.8
CCc1ccc(CC(=S)N2CCOCC2)cc1 | 4.2 | 1.45% | 5.55% | -1.7% | -15.9% | -3.9
COc1cc2c(c(OC)c1OC)-c1ccc(S(C)(=O)=O)c(=O)cc1[C@@H](NC(C)=O)CC2 | 3.25 | -7.1% | 3.2% | 4.7% | -35% | -44.4
O=C1/C(=C/c2ccc(O)cc2)CCC/C1=C\c1ccc(O)cc1 | 3.9 | 1.85% | 5.2% | 23.1% | -7.05% | 1.45
[N-]=[N+]=Nc1ccccc1C(=O)NCCCNC(=O)c1ccccc1N=[N+]=[N-] | -0.25 | -23.1% | 25% | 1.8% | 19.4% | 16
O=C1c2ccccc2CC1(c1ccccc1)c1ccccc1 | 15.1 | -5% | -6.6% | 10.5% | -9.85% | -7.5
N#C/C(=C\NC(N)=S)c1nc2ccccc2s1 | -18.1 | 7.15% | -15.8% | 24.8% | -4.25% | -11.7
CC(=O)OCC/C=C\CCCOC(C)=O | 5.55 | -2.7% | -3% | -1.75% | 8.3% | 3.65
CCNC(=O)Oc1cccc(NC(=O)CC)c1 | 3.2 | -4.2% | -0.25% | -14.2% | 3.65% | 3.7
Cc1ccc2ccccc2c1[N+](=O)[O-] | 43.5 | 5% | 37.3% | 17.1% | 21.6% | 36.5
[O-]c1c[n+](-c2ccc3c(c2)OCO3)no1 | 3.2 | -3.25% | -0.25% | -16.4% | 7.3% | 13.7
CNC(=O)c1nnn(Cc2ccc(OC)cc2)c1Cl | -8.05 | -8.9% | -14.7% | -69% | -1.3% | -8.15

SMILES | growth inhibition [1] [%] | growth inhibition [2] | growth inhibition [3] | growth inhibition [4] | growth inhibition [5] | growth inhibition [6] [%]
N#C/C(N)=C(\C#N)N=CNc1ccc(N)cc1 | -32.8 | -31.1% | -22.2% | 23% | 1.4% | -10.9
CC(C)(C)OC(=O)N[C@H]1CCN(C2CCCCC2)C1=O | -34.9 | -10.1% | -22.1% | 7.75% | -6.4% | -62.5
CC(=O)C1(C)SC(N(c2ccccc2)c2ccccc2)=NC1=O (configuration not stated) | -1.2 | -4.4% | -4.05% | 2.4% | 9.05% | -0.6
CC(C)OC/N=C(/N)NC#N | -17.1 | 13.1% | -29.4% | 12.6% | -10.1% | -6.5
Cc1csc(-n2nc(C)cc2C)n1 | -5.35 | -23.1% | -37.2% | 6.75% | -30.9% | -6.05
CC(C)Oc1ccc(C(=O)OCCC(C)N2CCCC2)cc1 (configuration not stated) | 40.9 | 36.7% | 53.2% | 31.5% | 46.4% | 27.9
CCCC1=C(OC)C(=O)c2c(C)cc(Cl)nc2C1=O | 48.5 | 48.2% | 86.2% (active) | 78.8% (active) | 87.5% (active) | 38.9
O=C(c1cc(O)c(O)c(O)c1)c1ccc(O)c(O)c1O | 12.9 | 5.95% | 11.3% | 5.2% | 14.1% | 32.8
CCOC(CN=Cc1cccc2ccccc12)OCC | -26.4 | -1.4% | -11.8% | 46.7% | -3.55% | 18.6
Cc1ccc(S(=O)(=O)OC2CCC(C(C)(C)C)C(Cl)C2)cc1 (configuration not stated) | -8 | 8.3% | 3.2% | 9.55% | 3.35% | -6.75
CCCCCCCCCCCCCC/C=N/Nc1ccc([N+](=O)[O-])cc1[N+](=O)[O-] | 21.3 | 24% | 13.5% | 6.25% | -2% | 22.8
CCC(=O)Oc1c2ccsc2c(OC(=O)CC)c2ccsc12 | 29.1 | 6.6% | 32.1% | -3.2% | 29.4% | 13.7
COC(=O)CC(c1ccc2c(c1)OCO2)N1CCCCC1 (configuration not stated) | 7.35 | -12.9% | -11.7% | -22.9% | -1% | 11.2
CC(=O)Oc1ccc(-c2c3ccccc3cc3c2ccc2ccccc23)cc1 | 1.75 | -10.4% | -9.85% | -5.05% | -2.7% | -28.3
C[C@@]12C[C@@H](c3ccccc3O1)N1CCCSC1=N2 | 20.2 | -16% | 4.6% | 32.8% | -9.8% | 12.4
O=C(Nc1cccc(O)c1)OC1CCCCC1 | 25.8 | 6.05% | 25.2% | -18.1% | 34% | 24.4
[N-]=[N+]=Nc1ccccc1-c1ccc([N+](=O)[O-])cc1 | -12.9 | -11.5% | 11.1% | -32.2% | 1.2% | 29.6
OC1COc2c3ccccc3nn2C1 (configuration not stated) | -1.35 | 2.85% | 21.7% | 14.5% | 7.8% | 30.1
CCOC(=O)c1nc(N(C)C)oc(=O)c1C | 25.1 | 33.1% | 28.1% | -0.7% | 18.6% | 13.6
CC(=O)n1[nH]c(=O)c2ncccc2c1=O | 2.75 | 7.6% | 9.45% | -6.6% | -8.45% | 9
COc1ccc(C(=O)CC(Sc2ccccc2N)c2ccc(OC)cc2)cc1 (configuration not stated) | -16.6 | -17.9% | 8.95% | -10% | 6.3% | -7.3
